Experimental findings from paper PMC7862700, “An all-to-all approach to the identification of sequence-specific readers for epigenetic DNA modifications on cytosine” are described below.

What all share (assay): DAPPL (digital affinity profiling via proximity ligation, sequencing); 10 mM Tris-HCl pH 7.5, 50 mM NaCl, 1 mM DTT, 4% glycerol, room temperature, 30 min; GST-TFs on glutathione beads, 16-mer random dsDNA library, 0.1% formaldehyde crosslink after washing; high values mean tight binding
What all share (details): protein: recombinant; tags: N-terminal GST; dsDNA, one strand shown

The target of assay [1] is T1, FLI1 (Homo sapiens, UniProt Q01543 1-452).
T1 sequence: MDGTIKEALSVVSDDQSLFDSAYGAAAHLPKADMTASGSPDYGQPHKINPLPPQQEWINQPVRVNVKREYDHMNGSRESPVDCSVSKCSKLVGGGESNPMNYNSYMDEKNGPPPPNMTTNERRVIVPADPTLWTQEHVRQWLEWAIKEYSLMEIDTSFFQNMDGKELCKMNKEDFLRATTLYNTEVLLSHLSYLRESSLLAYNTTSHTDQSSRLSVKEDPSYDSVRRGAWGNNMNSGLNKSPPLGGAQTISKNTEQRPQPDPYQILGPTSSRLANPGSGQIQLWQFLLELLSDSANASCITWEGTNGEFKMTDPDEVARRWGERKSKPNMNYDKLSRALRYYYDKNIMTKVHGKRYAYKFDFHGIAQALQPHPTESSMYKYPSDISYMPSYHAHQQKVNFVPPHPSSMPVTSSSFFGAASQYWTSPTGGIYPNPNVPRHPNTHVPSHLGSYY
A digest of the protocol: (§1)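 Binding signal is given per hexamer as its read frequency for a factor divided by its frequency in the tag-only sample. GST-fused human transcription factors were expressed in yeast, captured on glutathione beads, barcoded with DNA and pooled with that sample, then incubated with 200 nmole of a 16-mer random double-stranded DNA library in Tris/NaCl/DTT/glycerol buffer for 30 min at room temperature. The pools were then washed, crosslinked, proximity-ligated, amplified by PCR and sequenced on an Illumina NextSeq500.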

Assay [2] deals with T2, ELK1 (Homo sapiens, UniProt P19419 1-428).
T2 sequence: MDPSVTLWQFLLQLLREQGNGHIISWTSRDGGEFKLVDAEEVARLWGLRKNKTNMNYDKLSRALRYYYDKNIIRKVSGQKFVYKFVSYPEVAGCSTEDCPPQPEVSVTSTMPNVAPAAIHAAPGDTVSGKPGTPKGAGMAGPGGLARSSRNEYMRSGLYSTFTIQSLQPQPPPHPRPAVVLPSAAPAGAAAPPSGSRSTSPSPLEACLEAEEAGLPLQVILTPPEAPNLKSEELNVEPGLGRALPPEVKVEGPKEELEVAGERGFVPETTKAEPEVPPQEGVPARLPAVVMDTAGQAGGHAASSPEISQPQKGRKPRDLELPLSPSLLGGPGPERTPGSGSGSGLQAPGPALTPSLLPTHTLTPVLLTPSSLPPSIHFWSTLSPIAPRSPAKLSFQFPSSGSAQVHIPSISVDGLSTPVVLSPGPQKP
A digest of the protocol: as §1

The target in assay [3] is T3, GABPA (Homo sapiens, UniProt Q06546 1-454).
T3 sequence: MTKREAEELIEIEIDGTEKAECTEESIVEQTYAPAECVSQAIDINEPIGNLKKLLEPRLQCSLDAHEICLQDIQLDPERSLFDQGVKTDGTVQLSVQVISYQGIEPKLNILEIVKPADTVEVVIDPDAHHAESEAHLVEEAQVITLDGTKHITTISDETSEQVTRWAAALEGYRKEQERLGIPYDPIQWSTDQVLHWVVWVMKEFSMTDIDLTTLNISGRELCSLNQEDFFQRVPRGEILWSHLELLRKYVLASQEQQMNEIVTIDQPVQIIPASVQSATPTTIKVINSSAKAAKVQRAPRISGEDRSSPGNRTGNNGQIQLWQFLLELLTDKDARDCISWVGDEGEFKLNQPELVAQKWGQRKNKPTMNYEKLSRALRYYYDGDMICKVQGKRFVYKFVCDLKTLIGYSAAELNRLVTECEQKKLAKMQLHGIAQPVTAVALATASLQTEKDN
A digest of the protocol:
as §1

In assay [4] the target is T4, ERG (Homo sapiens, UniProt P11308 1-479).
T4 sequence: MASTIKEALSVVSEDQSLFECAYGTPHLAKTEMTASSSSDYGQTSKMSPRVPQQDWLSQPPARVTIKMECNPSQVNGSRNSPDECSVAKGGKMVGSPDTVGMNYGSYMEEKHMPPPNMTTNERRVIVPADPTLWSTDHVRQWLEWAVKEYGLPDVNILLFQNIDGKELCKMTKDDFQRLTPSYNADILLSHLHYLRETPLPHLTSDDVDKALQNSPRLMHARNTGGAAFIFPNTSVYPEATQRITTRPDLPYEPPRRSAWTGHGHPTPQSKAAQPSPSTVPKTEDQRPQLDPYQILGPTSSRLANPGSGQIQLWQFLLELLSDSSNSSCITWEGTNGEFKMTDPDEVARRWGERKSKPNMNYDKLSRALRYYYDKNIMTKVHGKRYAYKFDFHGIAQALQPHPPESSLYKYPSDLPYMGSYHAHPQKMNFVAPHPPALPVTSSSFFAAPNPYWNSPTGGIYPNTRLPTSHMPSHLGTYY
A digest of the protocol:
as §1

For assay [5], the target named is ELF1 (Homo sapiens, UniProt P32519 1-619). A digest of the protocol:
as §1

In assay [6] the target is T5, EHF (Homo sapiens, UniProt Q9NZC4 1-300).
T5 sequence: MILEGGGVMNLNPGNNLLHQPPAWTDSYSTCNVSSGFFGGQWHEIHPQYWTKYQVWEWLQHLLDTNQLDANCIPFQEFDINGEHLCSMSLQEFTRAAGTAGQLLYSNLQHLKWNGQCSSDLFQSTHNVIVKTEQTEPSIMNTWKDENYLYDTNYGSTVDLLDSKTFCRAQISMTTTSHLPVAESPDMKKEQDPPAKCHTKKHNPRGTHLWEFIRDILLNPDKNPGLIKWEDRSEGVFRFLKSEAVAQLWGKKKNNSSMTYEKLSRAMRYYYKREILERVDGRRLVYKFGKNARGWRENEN
A digest of the protocol: as §1

Assay [7] deals with SPI1 (Homo sapiens, UniProt P17947 1-270). A digest of the protocol: as §1
Assay [8] has as its target SPIB (Homo sapiens, UniProt Q01892 1-262). A digest of the protocol:
as §1

Assay [9] has as its target T6, ELK3 (Homo sapiens, UniProt P41970 1-407).
T6 sequence: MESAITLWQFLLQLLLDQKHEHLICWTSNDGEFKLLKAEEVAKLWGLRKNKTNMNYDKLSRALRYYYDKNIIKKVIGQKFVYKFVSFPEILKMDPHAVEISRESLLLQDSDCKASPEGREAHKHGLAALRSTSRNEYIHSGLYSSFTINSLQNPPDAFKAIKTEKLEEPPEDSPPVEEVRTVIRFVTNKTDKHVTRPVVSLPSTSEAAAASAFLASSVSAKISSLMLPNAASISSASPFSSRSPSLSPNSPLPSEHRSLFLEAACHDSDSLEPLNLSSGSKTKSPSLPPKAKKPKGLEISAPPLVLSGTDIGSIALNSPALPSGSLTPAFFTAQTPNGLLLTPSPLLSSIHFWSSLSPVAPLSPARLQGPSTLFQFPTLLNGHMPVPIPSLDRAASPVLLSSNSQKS
A digest of the protocol: as §1

Chain of ELF1 (P32519 whole entry): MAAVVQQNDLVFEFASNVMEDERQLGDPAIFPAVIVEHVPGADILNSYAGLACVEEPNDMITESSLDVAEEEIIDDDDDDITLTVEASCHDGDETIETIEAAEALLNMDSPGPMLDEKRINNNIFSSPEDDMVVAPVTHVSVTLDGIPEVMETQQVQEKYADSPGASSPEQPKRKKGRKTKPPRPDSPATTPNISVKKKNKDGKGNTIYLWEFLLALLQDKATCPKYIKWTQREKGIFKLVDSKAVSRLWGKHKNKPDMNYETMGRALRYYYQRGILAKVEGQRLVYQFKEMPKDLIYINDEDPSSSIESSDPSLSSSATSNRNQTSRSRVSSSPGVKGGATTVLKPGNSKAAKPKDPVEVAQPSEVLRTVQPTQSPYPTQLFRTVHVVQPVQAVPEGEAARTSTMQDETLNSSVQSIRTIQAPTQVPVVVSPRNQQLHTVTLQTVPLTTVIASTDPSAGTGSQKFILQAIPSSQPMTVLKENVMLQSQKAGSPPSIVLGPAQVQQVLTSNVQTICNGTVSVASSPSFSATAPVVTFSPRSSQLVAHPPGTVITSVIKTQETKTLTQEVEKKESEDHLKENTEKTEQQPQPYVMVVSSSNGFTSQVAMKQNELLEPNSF
Chain of SPIB (Q01892 whole entry): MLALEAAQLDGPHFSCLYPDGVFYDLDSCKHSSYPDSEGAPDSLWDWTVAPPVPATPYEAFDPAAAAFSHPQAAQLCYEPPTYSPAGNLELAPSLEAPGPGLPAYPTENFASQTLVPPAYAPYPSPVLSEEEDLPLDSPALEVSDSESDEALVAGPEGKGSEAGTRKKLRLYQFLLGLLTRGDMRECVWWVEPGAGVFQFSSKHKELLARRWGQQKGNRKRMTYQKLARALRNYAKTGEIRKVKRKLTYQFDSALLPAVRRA

For the sequence AAAATA, the binding signal in assay [1] is 1.17 fold enrichment (6-mer frequency, TF over GST control); in assay [2], 1.12 fold enrichment (6-mer frequency, TF over GST control); in assay [3] it was 1.18 fold enrichment (6-mer frequency, TF over GST control); in assay [4] it was 1.19 fold enrichment (6-mer frequency, TF over GST control); in assay [5], 1.19 fold enrichment (6-mer frequency, TF over GST control); in [6] it was 1.13 fold enrichment (6-mer frequency, TF over GST control). For the same sequence, the binding signal in assay [7] was 1.18 fold enrichment (6-mer frequency, TF over GST control); in assay [8], 1.23 fold enrichment (6-mer frequency, TF over GST control); in [9], 1.17 fold enrichment (6-mer frequency, TF over GST control).

Regarding CATCCT, the binding signal in assay [1] is 1.68 fold enrichment (6-mer frequency, TF over GST control); in assay [2] it was 1.65 fold enrichment (6-mer frequency, TF over GST control); in [3], 1.51 fold enrichment (6-mer frequency, TF over GST control); in assay [4], 1.75 fold enrichment (6-mer frequency, TF over GST control); in assay [5], 1.64 fold enrichment (6-mer frequency, TF over GST control); in assay [6], 1.62 fold enrichment (6-mer frequency, TF over GST control). The binding signal in [7] was 1.59 fold enrichment (6-mer frequency, TF over GST control); in assay [8], 1.7 fold enrichment (6-mer frequency, TF over GST control); in assay [9], 1.68 fold enrichment (6-mer frequency, TF over GST control).

Turning to TGTTTC, the binding signal was 1.91 fold enrichment (6-mer frequency, TF over GST control) in assay [1]; 1.85 fold enrichment (6-mer frequency, TF over GST control) in [2]; 1.59 fold enrichment (6-mer frequency, TF over GST control) in [3]; 1.97 fold enrichment (6-mer frequency, TF over GST control) in assay [4]; 1.8 fold enrichment (6-mer frequency, TF over GST control) in [5]; 1.79 fold enrichment (6-mer frequency, TF over GST control) in assay [6]. In addition, the binding signal in assay [7] is 1.69 fold enrichment (6-mer frequency, TF over GST control); in assay [8], 1.74 fold enrichment (6-mer frequency, TF over GST control); in assay [9], 1.61 fold enrichment (6-mer frequency, TF over GST control).

For the sequence TTTTAA, the binding signal in assay [1] was 1.26 fold enrichment (6-mer frequency, TF over GST control); in assay [2], 1.28 fold enrichment (6-mer frequency, TF over GST control); in [3], 1.25 fold enrichment (6-mer frequency, TF over GST control); in assay [4] it was 1.2 fold enrichment (6-mer frequency, TF over GST control); in [5] it was 1.29 fold enrichment (6-mer frequency, TF over GST control); in [6] it was 1.22 fold enrichment (6-mer frequency, TF over GST control). The binding signal in [7] is 1.32 fold enrichment (6-mer frequency, TF over GST control); in assay [8] it was 1.26 fold enrichment (6-mer frequency, TF over GST control); in [9], 1.3 fold enrichment (6-mer frequency, TF over GST control).

Consider ACTATC, for which the binding signal in assay [1] was 1.15 fold enrichment (6-mer frequency, TF over GST control); in assay [2], 1.13 fold enrichment (6-mer frequency, TF over GST control); in assay [3], 1.17 fold enrichment (6-mer frequency, TF over GST control); in [4] it was 1.11 fold enrichment (6-mer frequency, TF over GST control); in assay [5], 1.12 fold enrichment (6-mer frequency, TF over GST control); in assay [6], 1.14 fold enrichment (6-mer frequency, TF over GST control). In addition, the binding signal in assay [7] is 1.21 fold enrichment (6-mer frequency, TF over GST control); in assay [8], 1.16 fold enrichment (6-mer frequency, TF over GST control); in [9] it was 1.07 fold enrichment (6-mer frequency, TF over GST control).

Take TGGCAT: the binding signal is 1.23 fold enrichment (6-mer frequency, TF over GST control) in [1]; 1.2 fold enrichment (6-mer frequency, TF over GST control) in assay [2]; 1.2 fold enrichment (6-mer frequency, TF over GST control) in [3]; 1.14 fold enrichment (6-mer frequency, TF over GST control) in assay [4]; 1.17 fold enrichment (6-mer frequency, TF over GST control) in assay [5]; 1.12 fold enrichment (6-mer frequency, TF over GST control) in assay [6]. The binding signal in [7] was 1.11 fold enrichment (6-mer frequency, TF over GST control); in assay [8], 1.07 fold enrichment (6-mer frequency, TF over GST control); in assay [9], 1.13 fold enrichment (6-mer frequency, TF over GST control).

Consider TATAGG, for which the binding signal in assay [1] was 1.14 fold enrichment (6-mer frequency, TF over GST control); in assay [2], 1.06 fold enrichment (6-mer frequency, TF over GST control); in [3] it was 1.19 fold enrichment (6-mer frequency, TF over GST control); in [4], 1.18 fold enrichment (6-mer frequency, TF over GST control); in assay [5], 1.15 fold enrichment (6-mer frequency, TF over GST control); in [6], 1.28 fold enrichment (6-mer frequency, TF over GST control). In addition, the binding signal in assay [7] was 1.23 fold enrichment (6-mer frequency, TF over GST control); in assay [8], 1.27 fold enrichment (6-mer frequency, TF over GST control); in assay [9], 1.08 fold enrichment (6-mer frequency, TF over GST control).

On to TTCGTA, for which the binding signal in [1] was 1.32 fold enrichment (6-mer frequency, TF over GST control); in [2], 1.44 fold enrichment (6-mer frequency, TF over GST control); in assay [3], 1.29 fold enrichment (6-mer frequency, TF over GST control); in assay [4] it was 1.38 fold enrichment (6-mer frequency, TF over GST control); in [5] it was 1.35 fold enrichment (6-mer frequency, TF over GST control); in [6] it was 1.34 fold enrichment (6-mer frequency, TF over GST control). For the same sequence, the binding signal in assay [7] is 1.24 fold enrichment (6-mer frequency, TF over GST control); in assay [8], 1.35 fold enrichment (6-mer frequency, TF over GST control); in assay [9], 1.41 fold enrichment (6-mer frequency, TF over GST control).
